Several values for one entry are separate records, joined by “and”; a condition that tells them apart may be missing. Equal values may be shown once. The campaign covered roughly 350,000 compounds. About 31,000 (8.9%) were called active. Roughly 15% stayed inconclusive and do not appear here. Calls follow the shape of the dose curve; as a rule, active = well fitted inhibition curve with a large enough effect; inconclusive = small, poorly fitted or top-dose-only effect; inactive = no such curve, though single readings can be large or run the other way. For the sample, actives were picked, then their nearest neighbours and some compounds at random. The source holds several records for some structures; these can differ, active in one and inactive in another.
biological target: Histone-lysine N-methyltransferase EHMT2 (Homo sapiens) (UniProt Q96KQ7); experiment: qHTS Assay for Inhibitors of Histone Lysine Methyltransferase G9a; conditions: G9a H3K9 monomethylation, AlphaScreen, 2 h; series mostly up to 59 µM; also: nearly all actives have a fitted effect of over 75% in size
Procedure, shortened: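 Quantitative HTS format: methyltransferase activity on a biotin-tagged H3K9 peptide is measured by AlphaScreen, using a rabbit anti-monomethyl-H3K9 antibody with streptavidin donor and anti-IgG acceptor beads. Final levels are 20 nM enzyme, 500 nM peptide, 20 uM SAM; 2 h RT.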
% is scaled to controls: 0 for no effect and ±100 for the full control effect; potency is read from the fitted curve at half-maximal effect.

Chain of Histone-lysine N-methyltransferase EHMT2 (Homo sapiens) (Q96KQ7 913-1193 limits assumed): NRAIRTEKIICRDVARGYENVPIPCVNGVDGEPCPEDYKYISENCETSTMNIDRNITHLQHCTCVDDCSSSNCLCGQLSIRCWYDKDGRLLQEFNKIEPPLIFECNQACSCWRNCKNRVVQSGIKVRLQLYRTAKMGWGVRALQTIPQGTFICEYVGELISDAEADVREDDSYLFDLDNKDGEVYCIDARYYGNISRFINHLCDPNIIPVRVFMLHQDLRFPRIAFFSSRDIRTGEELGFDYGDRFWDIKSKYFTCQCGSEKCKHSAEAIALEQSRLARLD

Potency, inactive:
COc1cc(C(=O)Nc2oc(-c3ccccc3)c(-c3ccccc3)c2C#N)cc(OC)c1OC
Cc1ccc(-c2cc(=O)c3ccc(Cl)cc3[nH]2)cc1
CCOc1ccc(N2C(=O)CC(N(CCc3ccc(OC)c(OC)c3)C(=S)Nc3ccccc3)C2=O)cc1 (centres undefined)
CCC(C)(C)n1nnnc1C(c1ccccc1OC)N1CCSCC1 (centres undefined)
COc1ccc(-c2nn3c(-c4ccc(OC)cc4)nnc3c3ccccc23)cc1
CSc1ccccc1NC(=O)COC(=O)CCCOc1ccc(C)cc1
CSCCC(NC(=O)COc1ccccc1)C(=O)OCCOc1ccc(F)cc1 (centres undefined)
CC(OC(=O)CCC(=O)c1ccccc1)C(=O)Nc1ccc(F)cc1 (centres undefined)
COc1cc(C(=O)N2CCN(C(=O)COc3cccc(C)c3)CC2)cc(OC)c1OC
O=C1C(Cc2ccc(O)cc2)NC(=S)N1Cc1ccccc1 (centres undefined)
CCc1ccc(CNC(=O)C2CCN(c3nnc(C)c4c(C)n(-c5ccc(C)cc5)nc34)CC2)cc1
O=C(CNC(=O)c1cccnc1)N/N=C/c1cc(Br)c(O)c(Br)c1
COc1ccc(Br)cc1/C=N/NC(=O)c1cccc(S(=O)(=O)N2CCOCC2)c1
CCCCOc1ccc(C(C)(O)CCN2CCOCC2)cc1 (centres undefined)
COc1ccc(NC(=O)CSc2nc3ncccc3[nH]2)c(OC)c1
CCn1c(CN2CCC(C)CC2)nc2cc(NC(=O)c3ccccc3[N+](=O)[O-])ccc21
Cc1ccccc1OCc1nc2c3cnn(-c4ccccc4F)c3ncn2n1
Cc1ccc(S(=O)(=O)N[C@@H](Cc2ccccc2)C(=O)N2CCC(C(=O)N[C@H](C(=O)O)C(C)O)CC2)cc1 (some centres undefined)
Cc1nc2ccccc2c(=O)n1Cc1ccc([N+](=O)[O-])cc1
Cc1ccc(/C=C(\C#N)C(=O)Nc2cc(C)ccc2C)cc1
CCOC(=O)c1ccc(NC2=CC(c3ccc(OCC)cc3)N(c3ccc(C(=O)OCC)cc3)C2=O)cc1 (centres undefined)
CCOc1ccc(NC(=O)c2cc3c(=O)n(Cc4cccs4)ccc3nc2C)cc1
Cc1ccc(CNS(=O)(=O)c2ccc(C(=O)N(C)C)s2)cc1
Cc1cc(C)c(S(=O)(=O)N2CCC(C(=O)OCc3c(C)noc3C)CC2)c(C)c1
COc1ccc(/C=C/C(=O)c2ccc(NS(=O)(=O)c3ccc(C)cc3)cc2)cc1O
COc1cccc(-c2cc(C(=O)Nc3ccc(C)cc3)[nH]n2)c1
C=CCN1C(=O)c2ccc(C(=O)N3CCC(C(=O)OCC)CC3)cc2C1=O
CC(=O)N[C@@H](C)C(=O)N1CCC(n2nccc2NC(=O)CCCc2ccccc2)CC1
COc1cc(C)c(C)cc1S(=O)(=O)N1CCCc2ccccc21
CCOc1ccc(OCC)c(NC(=O)c2c(C)nn(-c3ccccc3)c2-n2cccc2)c1
CC1=C(c2ccc(C)c(C)c2)S(=O)(=O)NC1=NCc1ccccc1Cl
COc1ccccc1CNC(=O)CCn1c(=O)c2ccccc2n(CC(=O)Nc2cccc(Cl)c2)c1=O
Cn1c(C(=O)N2CCCC(C(=O)NCc3ccccc3)C2)cc2sccc21 (centres undefined)
Cc1nn(-c2ccccc2)c2c1c(C)c(CCC(=O)NCC1CCCO1)c(=O)n2C (centres undefined)
O=C(N/N=C/c1c[nH]c2ccccc12)c1ccccc1O
COc1ccc(CCNC(=O)CCCn2c(=O)c3ccccc3n(Cc3ccc(F)cc3Cl)c2=O)cc1OC
Cc1cc(C)cc(NS(=O)(=O)c2ccc(-c3cc(C)no3)s2)c1
Cc1ccc(C)c(N2CCN(CCCNC(=O)Nc3ccc(Cl)cc3)CC2)c1
Cc1ccc(Cl)cc1NC(=O)CCC(=O)N1CC(C)Sc2ccccc21 (centres undefined)
Cc1ccc(-n2c(=O)c3cccnc3n2CC(=O)Nc2ccccc2C(F)(F)F)cc1C
Cc1cc(C)n(-c2ccc(Cl)c(C(=O)O)n2)n1
Cc1ccc(NC(=O)c2oc3ccc(S(=O)(=O)N4CCCCC4)cc3c2C)cc1Cl
CS(=O)(=O)c1sc2nc(-c3ccccc3)cc(-c3ccccc3)c2c1N
CCOC(=O)c1cccc(NS(=O)(=O)c2cn(C)c(C)n2)c1
CCCCCOC(=O)c1ccc(N2C(=O)C3C4C=CC(C4)C3C2=O)cc1 (centres undefined)
CCc1nc(C)cn1S(=O)(=O)c1cc([N+](=O)[O-])ccc1Cl
Cc1cccc(NC(=O)N2CCC(CN3CCc4ccccc4C3)CC2)c1C
O=c1c2ccccc2n(Cc2cccc(Cl)c2)c(=O)n1Cc1ccccc1
CCc1ccc(C2C(C#N)=C(N)N(N(C)C)C3=C2C(=O)CCC3)s1 (centres undefined)
Cc1ccc(NC(=O)NC(C)c2c(-n3cccc3)sc(C)c2C)c(C)c1 (centres undefined)
COc1ccc(Nc2ncc3c(n2)CCN(C(=O)OC(C)(C)C)C3)cc1
COC(=O)c1cc(NC(=O)CCc2c(C)nc3c4c(C)cc(C)nc4nn3c2C)cc(C(=O)OC)c1
Cc1nc2sc3c(c2c(=O)n1NC(=O)CCl)CCCC3
O=C(COc1ccccc1[N+](=O)[O-])NC1CC1
Cc1ccccc1CNC(=O)CSc1nnc(C)c2c(C)n(-c3ccccc3)nc12
NC(=O)N1CCc2ccccc21
CCc1c(C)sc(NC(=O)/C=C/c2ccc3c(c2)OCO3)c1C(=O)OC
Cc1ccc(S(=O)(=O)NCCC(=O)NNC(=O)C2COc3ccccc3O2)cc1 (centres undefined)
CCCC(=O)C1CCN(Cc2ccccc2)CC1
CCC(=O)N1CCc2cc(Br)cc(S(=O)(=O)NCc3ccc(Cl)cc3)c21

Potency, active:
CS(=O)(=O)c1ccc2c(c1)SC1=NC(=O)/C(=C/c3ccco3)C(=N)N12 50.1 µM
CC(C)c1ccc(NC(=O)c2cc(S(=O)(=O)N3CCc4ccccc4C3)ccc2F)cc1 25.1 µM
O=c1[nH]c(=S)[nH]c2[nH]c(=S)[nH]c12 1.58 µM and 1.26 µM
O=C(CSc1nnc(-c2cccs2)n1-c1ccccc1)N1CCN(C(=O)c2ccco2)CC1 7.08 µM
Cc1ccc2c(c1)C1CN(C)CCC1N2S(=O)(=O)c1ccc(Oc2ccc([N+](=O)[O-])cc2)cc1 (centres undefined) 35.5 µM
CSc1ccccc1NC(=O)CCS(=O)(=O)c1nc(-c2cccs2)cc(C(F)(F)F)n1 3.16 µM
CCOc1ccc(CN2CCN(Cc3ccc(C)o3)CC2CCO)cc1 (centres undefined) 70.8 µM
COc1ccc(F)cc1S(=O)(=O)NCC(c1ccc2c(c1)OCO2)N1CCN(C)CC1 (centres undefined) 50.1 µM
Cc1cc(C)c(-c2csc(NC(=O)CCCc3nc4ccccc4c(=O)[nH]3)n2)c(C)c1 50.1 µM
Cc1ccc(S(=O)(=O)N2CC(O)C[C@H]2C(=O)OCC(=O)Nc2ccc(N3CCOCC3)cc2)cc1C (some centres undefined) 50.1 µM
Cc1cc(C)n(-c2nc(O)cc(=O)[nH]2)n1 4.47 µM
FC(F)(F)c1ccc(-n2cn[nH]c2=S)cc1 8.91 µM
O=S(=O)(O)Oc1c[nH]c2ccccc12 2.51 µM
CCCN(CCC)c1nc2c(C)cccn2c(=O)c1/C=C1/SC(=S)N(Cc2ccco2)C1=O 39.8 µM
O=S1(=O)CCN2C(=N1)SC1=C2CCN(Cc2ccccc2)C1 20 µM
COc1cccc(C2Nc3cccc4cccc(c34)N2)c1 20 µM
O=C1c2cccc3cccc(c23)C(=O)N1CCCCCc1n[nH]c(=S)o1 2.51 µM
CCOc1ccc(Nc2nc(Cl)nc(N3CCN(c4ccc(OC)cc4)CC3)n2)cc1 12.6 µM
Cc1cc(/C=C2\SC(=Nc3ccc(N4CCOCC4)cc3)N(C)C2=O)c(C)n1-c1cccnc1 70.8 µM

Potency, inactive and 22.4 µM (active):
C[N+](C)(CCCCCC[N+](C)(C)CCCN1C(=O)c2cccc3cccc(c23)C1=O)CCCN1C(=O)c2cccc3cccc(c23)C1=O

activity, negative = inhibition, inactive:
CCOC(=O)N1CCC(N2Cc3cccc(C(=O)Nc4c(C)cccc4CC)c3C2=O)CC1 11.5% [at 102 µM]
CCOc1ccc(NC(=O)c2ccc(NC(=O)COC(=O)c3ccc(NC(=O)CC#N)cc3)cc2)cc1 12.7% [at 2.33 µM]
C=C(C)CNc1cc(S(=O)(=O)N2CCOCC2)ccc1Oc1ccccc1 21.5% [at 12.7 µM]
COC(=O)c1ccc(CSc2ccc(S(=O)(=O)N3CCCCC3)cn2)cc1 -3.87% [at 12.7 µM]
Cc1ccccc1C(=O)NC(=S)NC1CC1 -4% [at 102 µM]
CCCn1nc(C(=O)OCc2nc(N)nc(Nc3ccccc3C)n2)c2ccccc2c1=O -4.37% [at 12.7 µM]
Cc1ccsc1C(=O)NC1CCCCC1C (centres undefined) 16.6% [at 12.7 µM]
COc1cccc(Cn2cnc3c([N+](=O)[O-])c(C)c(C)cc32)c1 -11.2% [at 102 µM]
O=C(Nc1ccccc1N1CCOCC1)c1ccncc1 -10.3% [at 2.33 µM]
Cc1cccc(-n2ncc(Cl)c(Cl)c2=O)c1 -6.01% [at 102 µM]
COc1ccc(-c2nonc2NC(=O)c2oc3ccc(F)cc3c2C)cc1OC 1.61% [at 102 µM]
COc1ccccc1OCC(=O)Nc1ccccc1C(=O)NC1CC1 -4.61% [at 0.501 µM]
COc1ccccc1NC(=O)CC(NCCN(C)C)C(=O)O (centres undefined) 17.5% [at 102 µM]
COc1ccc(C)cc1-n1nnnc1SCc1nc2ccccc2c(=O)[nH]1 -44% [at 102 µM]

Reference: PubChem BioAssay AID504332 (National Center for Advancing Translational Sciences (NCATS), 2011)
